GPR151 activ: activates the human receptor GPR151 | Q8TDV0 | PathHunter beta-arrestin GPR151 cells, luminescence | activation, % at 11.2 µM | 650,000 tested, 1% active | AID 1508602; in the data active = activation above about 4.9%;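 also: 0% = median of compound wells and 100% = cells with positive control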
Target sequence (Q8TDV0 whole entry, looked up): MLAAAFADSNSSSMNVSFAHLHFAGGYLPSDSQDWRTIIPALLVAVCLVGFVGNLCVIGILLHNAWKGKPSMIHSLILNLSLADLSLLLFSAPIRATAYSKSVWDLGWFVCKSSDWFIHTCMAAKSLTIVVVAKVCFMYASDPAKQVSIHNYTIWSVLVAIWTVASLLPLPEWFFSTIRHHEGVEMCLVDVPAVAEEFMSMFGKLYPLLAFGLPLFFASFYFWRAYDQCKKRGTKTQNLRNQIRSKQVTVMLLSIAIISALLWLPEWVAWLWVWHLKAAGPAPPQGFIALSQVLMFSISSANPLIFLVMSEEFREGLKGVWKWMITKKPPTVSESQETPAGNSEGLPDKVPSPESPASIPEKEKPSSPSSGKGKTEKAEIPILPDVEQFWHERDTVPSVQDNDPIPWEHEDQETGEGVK
MITF primary: human MITF inhibition, primary screen; O75030; AlphaScreen MITF homodimerization, bead proximity signal; inhibition, % at 2.6 µM; 650,000 tested, 0.91% active; AID 1259374; in the data active = inhibition above about 50%;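 also: 0% = vehicle wells with protein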
FBW7 activator: activators of human E3 ligase FBW7; Q969H0; 650,000 tested, 0.13% active; AlphaScreen FBW7–phospho-cyclin E peptide binding, activator screen; normalized activity (activation), % at 26.1 µM; in the data active = normalized activity above about 1.9%;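 also: purified mutant Fbw7 with reduced substrate affinity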
TEAD-YAP block: TEAD-YAP interaction inhibition. HEK-TIYL cells, TEAD-Gal4/YAP UAS-luciferase luminescence. inhibition, % at 9.12 µM. 640,000 tested, 1.4% active; in the data active = inhibition above about 32%;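 also: 0% = median of test compound wells and 100% = reference inhibitor wells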
Starred values were filed as active, the others as inactive. Sampled rows, rich in hits. Any-hit rate of the full collection: about 3.4%.

SMILES	GPR151 activ	MITF primary	FBW7 activator	TEAD-YAP block
CCOc1cc([N+](=O)[O-])ccc1NC(=O)CC1Sc2ccccc2NC1=O (stereo not given)	-0.1	3.8	0.1	57.8*
CCOC(=O)N1CCc2c(sc(NC(=O)/C=C/c3ccccc3)c2C#N)C1	-2.0	-8.8	0.0	34.7*
Nc1ncnc(N/N=C/c2cccc(Br)c2)c1[N+](=O)[O-]	-3.9	17.9	0.1	35.7*
O=C(O)c1cccc(COc2ccc(CO)cc2)c1	-7.7	-21.4	-0.2	79.0*
CCOC(=O)N1CCc2c(sc(NC(=O)c3cc(Cl)sc3Cl)c2C#N)C1	-0.8	-6.0	-0.1	32.4*
Cc1ccc(Nc2nc(-c3cccs3)cs2)nc1	-2.8	3.7	0.0	55.5*
CC(C)n1cnc2c(NCc3cccc(C(F)(F)F)c3)nc(N3CCc4ccccc4C3)nc21	1.7	-11.8	-0.1	-4.4
COc1ccc(CCNC(=O)c2cccc(NCCN3CCOCC3)n2)cc1	-0.6	-4.0	-0.1	3.8
COc1ccccc1/C=C/CN1CCN(Cc2ccccc2)CC1	-0.5	37.9	0.1	-2.0
Cc1ccsc1/C=N/Nc1cccc(C(=O)O)c1	-5.9	1.5	-0.3	47.5*
CCOc1ccccc1N1CCN(Cc2cccc(OC)c2OC)CC1	0.9	23.4	0.0	7.6
N#CC1=C(N)Oc2c(ccc3ccccc23)C1c1cccc(F)c1 (stereo not given)	-0.1	-0.1	0.8	4.9
Cc1cc(=O)n2nc(N3CCCC(C(=O)NCc4ccccn4)C3)sc2n1 (stereo not given)	0.5	4.5	-0.1	-3.1
CC1(C)CC(=O)C2=C(C1)N(c1ccc(Cl)cc1)C(N)=C(C#N)C2c1ccc(C(C)(C)C)s1 (stereo not given)	-1.8	12.3	0.2	8.1
Cc1cccc(CN2CCN(C(=O)CCl)CC2)c1	1.9	1.6	0.0	37.8*
COC(=O)C1=C(C(=O)OC)SC(=C2C(=S)C(C)(C)N(C(=O)c3ccccc3-c3ccccc3)c3cc(C)ccc32)S1	-0.8	60.7*	0.3	-1.6
CC(=O)Nc1ccc(N=Nc2ccc(O)cc2)cc1	-1.7	6.9	0.0	56.4*
CC(=O)c1ccc(Nc2ccc(-c3ccccc3F)nn2)cc1	-0.3	2.1	-0.1	57.1*
CC(C)CNC(=O)C1CCN(C(=O)Nc2ccccc2)CC1	2.1	2.3	-0.2	-7.7
CCCOC(=O)C1=C(C)NC2=C(C(=O)CC(c3ccc(OC)c(OC)c3)C2)C1c1cccc(Br)c1 (stereo not given)	-0.3	-3.1	0.0	37.7*
Cc1cc(C)cc(NC(=O)Cn2ncc3c2-c2ccccc2OC3)c1	2.3	-5.5	-0.2	-0.4
CCOc1ccc(/C(O)=C2\C(=O)C(=O)N(CCN3CCOCC3)C2c2ccccc2F)cc1C (stereo not given)	-0.4	-8.2	0.0	-8.5
COc1ccc(/C=C2/SC(=O)N(CCCC(=O)Nc3cccc(O)c3)C2=O)cc1	0.4	-3.5	0.0	66.2*
COC(=O)c1cc(OC)c(OC)cc1NC(=S)Nc1ccccc1	-1.7	1.9	-0.2	1.2
O=C(NCC1CCC2(CCN(Cc3cc4ccccc4s3)CC2)O1)c1cccnc1 (stereo not given)	1.6	4.2	-0.3	1.0
SMILES	GPR151 activ	MITF primary	FBW7 activator	TEAD-YAP block
Cc1ccc(-c2ncn(-c3ccc(Nc4nccc(-c5ccc(N)nc5)n4)cc3)n2)cn1	0.1	5.6	5.4*	41.2*
c1ccc(Nc2nc3ccccc3o2)nc1	-8.7	-1.0	-0.3	-31.9
O=c1c2cc(Cl)ccc2[nH]c(=S)n1CCc1ccccc1	0.0	47.4	0.3	-12.3
CCc1cccc2c1N=C/C2=C\c1c(O)n(Cc2ccco2)c(=O)[nH]c1=O	0.7	58.1*	-0.6	14.9
CC(=O)N(C1=C(N2CCCC2)C(=O)c2ccccc2C1=O)c1cccc(F)c1	-2.1	18.3	0.0	41.9*
Cc1ccc(-n2nc3ccc(NC(=O)COc4ccccc4)cc3n2)cc1Cl	1.7	-0.7	5.2*	4.7
Oc1cccc(C(Nc2nccs2)c2ccc3cccnc3c2O)c1 (stereo not given)	0.4	68.8*	-1.2	73.5*
CCN1C(=O)c2cccc3c(N4CCCC4)ccc(c23)C1=O	-1.4	-8.0	2.1*	-5.2
Fc1cc(-c2nc(Nc3ccc(-n4cnc(-c5ccccn5)n4)cc3)ncc2F)cc(N2CCOCC2)c1	0.4	14.4	0.2	58.4*
O=C(N/N=C/c1ccc(Br)cc1)C1CC(=O)N(c2ccc(F)cc2)C1 (stereo not given)	-0.4	12.1	-0.1	6.8
Oc1c(CN2CCOCC2)cc(Cl)c2cccnc12	-0.9	64.1*	-0.1	50.3*
COc1cc(Nc2cc(-c3c(C)noc3C)nc(N)n2)cc(OC)c1OC	-1.3	1.7	0.1	-14.4
CCOC(=O)NC(Nc1sc(C)c(CC)c1C(=O)OC)(C(F)(F)F)C(F)(F)F	-0.2	-11.2	0.0	4.1
CN(CCc1cn[nH]c1)C(=O)CCC1(Cc2ccc(-c3ccccc3)cc2)CCC(=O)N1 (stereo not given)	0.0	1.9	0.0	-2.7
O=C(N/N=C/c1ccc(O)c(O)c1O)c1ccccc1-n1cccc1	-0.7	55.8*	-1.1	8.6
CC(C)(C)Nc1ncnc2c1cnn2-c1ccc(Cl)cc1	2.6	4.4	0.1	51.5*
c1cc(-c2cncnc2C2CCCNC2)ccn1 (stereo not given)	0.5	-3.9	-0.1	12.0
Cc1ccc(NS(=O)(=O)c2ccc(F)c(F)c2F)cc1	-0.3	5.9	0.0	10.9
O=C1NCCN(Cc2ccc(F)cc2Cl)C1CC(=O)N1CCOCC1 (stereo not given)	-0.3	11.2	0.1	-6.5
N#CC1=C(SCC(=O)Nc2ccc(F)cc2)NC2=C(C(=O)CCC2)C1c1ccco1 (stereo not given)	1.0	14.7	1.1	-7.6
c1ccc(CCNc2ccc3ncc(-c4ccc(N5CCOCC5)cc4)n3n2)nc1	-1.2	19.2	0.4	46.9*
COc1cccc(/C=N/NC(=O)COc2ccc3ccccc3c2)c1	1.2	2.5	0.0	-5.6
CCC(C(=O)N1CCCC1)c1ccccc1 (stereo not given)	-0.1	-11.7	-0.2	2.1
CCCCC(=O)NC(c1ccc(Cl)cc1)c1ccc2cccnc2c1O (stereo not given)	-0.4	27.0	-1.4	84.7*
NC(=O)c1ccsc1NC(=O)CSc1nnc(-c2ccccc2)n1-c1ccccc1	0.5	1.8	0.0	44.7*
CCCSc1nnc2c(n1)OC(c1c(C)[nH]n(-c3ccccc3)c1=O)Nc1ccccc1-2 (stereo not given)	-0.2	61.5*	-0.2	-36.6
COC(=O)c1ccc2nc(Nc3nc4ccc(OC)cc4s3)sc2c1	0.9	-3.1	0.1	49.2*
CCOC(=O)C1=C(CN2CCC(C(N)=O)CC2)NC(=O)NC1c1cccs1 (stereo not given)	-1.2	-8.9	2.6*	-1.3
O=C(/C=C/Nc1ccccc1F)c1ccc(Br)cc1	-2.3	23.0	0.8	-46.9
O=C(NCCO)C(=O)NCC(c1ccco1)S(=O)(=O)c1ccc(Cl)cc1 (stereo not given)	0.8	3.8	0.1	-3.2
